The results in this text go back to PubChem BioAssay AID652154 (Broad Institute, 2013).

Broadly, the inhibition is the drop in the measured response relative to a control, in per cent.

In all, about 360,000 compounds went through this assay and about 4,200 (1.2%) were called active. This is one part of a sample in which actives are shown more often than they occur. A number with no mark means an inactive call.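 The calls were made as follows: active = mean replicate inhibition at least 60% with every replicate also reaching 60%; inconclusive = only one of the two criteria is met; inactive = mean below 60% and not all replicates reaching 60%.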

A short description of the assay: inhibitors of PAX8-driven TPO luciferase reporter, primary screen, RMG-I cells, single concentration (AID 652154).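 Also: luciferase light reporting Pax8 driven TPO promoter activity; plate controls were median of neutral control wells for no effect and mitoxantrone controls for full effect.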 The following applies: SteadyGlo, 24 h, at 12.6 µM, hits give high values. (Reporter assays use an easily measured gene product as a stand-in for the process of interest.)
In the case of `O=C(CN1CCOCC1)N1CCCCN2[C@@H](CO)[C@H](c3ccc(/C=C/c4ccccc4)cc3)[C@@H]2C1`, the inhibition was -11.5%.

For the compound `COc1cccc2sc(N(CCCN(C)C)C(=O)CCS(=O)(=O)c3ccccc3)nc12`, the inhibition is 97.8% (active).

As to `Cc1ccc(-c2nc3ccc(Br)cn3c2Cc2ccccc2C(F)(F)F)cc1`, the inhibition is -163%.

Take `N#C[C@@H]1N[C@@H](CO)[C@@H]1c1ccc(C#Cc2ccccc2F)cc1`: the inhibition was -118%.

Consider `CO[C@@H]1CN(C)C(=O)c2cc(NC(=O)C3CC3)ccc2OC[C@H](C)N(CC2CC2)C[C@H]1C`, for which the inhibition is 7.02%.

Regarding `C[C@H]1CCCCO[C@@H](CN(C)Cc2ccccc2)[C@@H](C)CN([C@@H](C)CO)C(=O)c2cc(NC(=O)Cc3ccccc3)ccc2O1`, the inhibition is -9.52%.

`O=C(NCc1ccncc1)c1ccc(NS(=O)(=O)c2cccc([N+](=O)[O-])c2)cc1`: the inhibition was -1.39%.

`C[C@H]1CCCCO[C@@H](CN(C)Cc2ccncc2)[C@@H](C)CN([C@@H](C)CO)C(=O)c2cc(NC(=O)Nc3ccc(F)cc3)ccc2O1`: the inhibition is -6.76%.

Regarding `Cc1nc2c(c(C)nn2-c2ccccc2)c(C)c1C`, the inhibition is 12.6%.

For the compound `O=C(C1CCC1)N1CCCCN2[C@H](C1)[C@@H](c1ccc(C#CC3CCCC3)cc1)[C@@H]2CO`, the inhibition was 36.8%.

Consider `C[C@@H]1CN([C@H](C)CO)C(=O)c2cc(NS(=O)(=O)c3cccs3)ccc2O[C@@H](C)CCCCO[C@@H]1CN(C)S(=O)(=O)c1ccc(Cl)cc1`, for which the inhibition was 32.3%.

Turning to `CN(C)CC#Cc1ccc([C@@H]2[C@H](CO)N3C(=O)CN(C(=O)Cc4cccnc4)C[C@@H]23)cc1`, the inhibition is 17.8%.

On to `Cc1cc(OC(=O)NCCc2ccc(F)cc2)ccc1F`, for which the inhibition is -1.24%.

As to `COc1cc(OC)cc(C(=O)N[C@H](C(=O)Nc2nc3ccccc3[nH]2)C(C)C)c1`, the inhibition is 81.6% (active).

In the case of `Cn1cnc(CCNC(=O)C[C@H]2CC[C@@H]3[C@H](COC[C@@H](O)CN3C(=O)Nc3ccc(Cl)cc3)O2)c1`, the inhibition was -17.8%.

Take `COc1ccc(S(=O)(=O)Nc2ccc3c(c2)CC(=O)N([C@H](C)CO)C[C@H](C)[C@H](CN(C)Cc2ccc(C(F)(F)F)cc2)O3)cc1`: the inhibition is 7.06%.

Turning to `CC(C)NC(=O)N1CCCCN2[C@@H](CO)[C@@H](c3ccc(C#Cc4ccccc4)cc3)[C@@H]2C1`, the inhibition was 1.5%.

Turning to `CC(C)C#Cc1ccc2c(c1)O[C@@H](CN(C)C(=O)NC(C)C)[C@H](C)CN([C@H](C)CO)S2(=O)=O`, the inhibition is -13.2%.

With `Cc1ccc(C(=O)Oc2ccc(C(=S)N3CCOCC3)cc2)cc1`, the inhibition was -7.47%.

For `CCN(CC)C(=O)C1=C(C)N(Cc2ccc(OC)cc2)C(=O)C(CC(=O)NCCCCc2ccccc2)C1` (configuration not stated), the inhibition was 8.41%.

For `C[C@@H]1CN([C@H](C)CO)S(=O)(=O)c2ccc(C3=CCCC3)cc2O[C@H]1CN(C)C(=O)Nc1ccc2c(c1)OCO2`, the inhibition was 8.58%.

Regarding `O=C(Nc1ccccc1)N1CCCCN2[C@H](CO)[C@@H](c3ccc(C#Cc4ccccn4)cc3)[C@H]2C1`, the inhibition is 10.2%.

Take `OC[C@H]1[C@H](c2ccc(-c3ccccc3F)cc2)[C@H]2CN(Cc3cncnc3)CCCCN21`: the inhibition was 1.13%.

For the compound `C[C@H](CO)N1C[C@H](C)[C@H](CN(C)C(=O)Nc2ccc(F)cc2)Oc2ncc(-c3cc4ccccc4o3)cc2C1=O`, the inhibition is 23.1%.

For `COc1ccc(NC(=O)Nc2ccc3c(c2)C(=O)N([C@@H](C)CO)C[C@H](C)[C@@H](CN(C)C(=O)NC2CCCCC2)O3)cc1`, the inhibition was -4.33%.

Turning to `CO[C@@H]1CC[C@H]2CCN(C)C(=O)C[C@@H](c3ccccc3)CN(C)C(=O)c3cc(C#N)ccc3OC[C@@H]1O2`, the inhibition was 5.74%.

Take `O=C(OCC(=O)N1CCN(C(=O)c2ccco2)CC1)c1c(Cl)cccc1Cl`: the inhibition was -6.1%.

Consider `C[C@@H]1CN([C@H](C)CO)C(=O)c2cc(NC(=O)Nc3ccccc3)ccc2O[C@@H](C)CCCCO[C@@H]1CN(C)Cc1ccncc1`, for which the inhibition is 6.95%.

As to `C[C@H](CO)N1C[C@H](C)[C@H](CN(C)Cc2ccc(Oc3ccccc3)cc2)Oc2c(NC(=O)CCCCCC(=O)Nc3ccccc3N)cccc2C1=O`, the inhibition is 9.67%.

As to `CCCNC(=O)N1[C@@H]2c3ccc(-c4ccccc4OC)c(=O)n3C[C@H]1[C@H](CO)[C@H]2C(=O)N(C)C`, the inhibition was -4.26%.

In the case of `Cc1cc(C)n2nc(SCC(N)=O)nc2n1`, the inhibition was -3.44%.

Consider `C[C@@H]1CN([C@@H](C)CO)C(=O)Cc2cc(NC(=O)Nc3ccc(F)cc3)ccc2O[C@@H]1CN(C)C`, for which the inhibition was -0.58%.

Consider `C[C@@H]1CN([C@@H](C)CO)C(=O)c2cc(NS(=O)(=O)c3cccs3)ccc2O[C@@H](C)CCCCO[C@@H]1CN(C)C(=O)NC1CCCCC1`, for which the inhibition was 1.62%.

As to `O=C(CN1CCOCC1)N1CCCCN2[C@H](C1)[C@H](c1ccc(-c3ccccc3F)cc1)[C@@H]2CO`, the inhibition was 0.84%.

With `COc1cc(OC)cc(C(=O)N[C@H](C(=O)OCC(=O)NC(C)c2ccccc2)C(C)C)c1` (some centres not stated), the inhibition was -10.5%.

In the case of `COc1ccc2c3c([nH]c2c1)[C@H](CO)N(C(=O)Nc1ccc(F)cc1)CC31CCN(CC2CCOCC2)CC1`, the inhibition was 27.1%.

On to `COc1cccc(-c2ccc3c(c2)[C@@H]2[C@@H](CCN2S(=O)(=O)C2=NC(C)C=N2)[C@@H](CO)N3C)c1` (some centres not stated), for which the inhibition was 19.4%.

As to `CCCC#Cc1ccc2c(c1)O[C@@H](CN(C)S(=O)(=O)c1cccc(OC)c1)[C@H](C)CN([C@@H](C)CO)S2(=O)=O`, the inhibition was 60.4% (active).

Take `C[C@H]1CN([C@@H](C)CO)C(=O)c2ccccc2-c2ccccc2CO[C@H]1CN(C)S(=O)(=O)c1ccccc1C#N`: the inhibition is -18.2%.

In the case of `COc1ccc(N2CCN(C3CCCCC3NS(=O)(=O)c3ccccc3)CC2)cc1` (configuration not stated), the inhibition was 19.3%.

Take `C[C@@H]1CCCCO[C@@H](CN(C)Cc2ccc(Cl)c(Cl)c2)[C@H](C)CN([C@@H](C)CO)C(=O)c2cc(NS(C)(=O)=O)ccc2O1`: the inhibition is 6.58%.

As to `C[C@H]1CN([C@@H](C)CO)C(=O)c2cccc(NS(=O)(=O)c3ccc(Cl)cc3)c2O[C@H]1CN(C)Cc1ccc2c(c1)OCO2`, the inhibition is 4.78%.

In the case of `O=C(Cc1ccccc1)N1CC2(C1)[C@H](c1ccccc1)[C@@H](CO)N2C(=O)c1cccnc1`, the inhibition was -7.25%.

Regarding `CC(=O)Nc1ccc(C=CC(=O)c2ccc([N+](=O)[O-])cc2)cc1`, the inhibition was 15.2%.

`O=C(Nc1ccc(F)cc1)N1CCCCN2[C@H](CO)[C@H](c3ccc(C#Cc4ccccc4)cc3)[C@H]2C1`: the inhibition was 38%.

For the compound `C[C@@H]1CCCCO[C@@H](CN(C)Cc2ccccc2)[C@H](C)CN([C@H](C)CO)C(=O)c2cc(NC(=O)Nc3cccc4ccccc34)ccc2O1`, the inhibition is 73.4% (active).

As for `Cc1ccc(-c2cnc3c(c2)C(=O)N([C@H](C)CO)C[C@H](C)[C@@H](CN(C)C(=O)c2cccc(F)c2)O3)cc1`, the inhibition was 6.03%.

`C=C(C)Cn1c(N2CCCC2)nc2c1c(=O)[nH]c(=O)n2C`: the inhibition is -3.4%.

Regarding `CCOC(=O)c1c(C)[nH]c(C(=O)OCC(=O)c2ccc(OC)cc2OC)c1C`, the inhibition is -7.09%.

Turning to `O=C(C[C@H]1C[C@H]2c3cc(NC(=O)C4CCC4)ccc3O[C@H]2[C@@H](CO)O1)NCc1ccc(Cl)cc1`, the inhibition is -5.09%.

As to `CCCNC(=O)N1C[C@@H](C)[C@@H](OC)CN(C)C(=O)c2ccc(NC(=O)CCC)cc2OC[C@H]1C`, the inhibition was 1.97%.

In the case of `C[C@H](CO)N1C[C@H](C)[C@H](CN(C)Cc2ccc(C(F)(F)F)cc2)OCCCC[C@H](C)Oc2ccc(NS(=O)(=O)c3ccc(Cl)cc3)cc2C1=O`, the inhibition is 19.1%.

Take `CC[C@H](C)[C@H]1CNC(=O)C(=O)N1CC1CCN(CCc2ccc(OC)c(OC)c2)CC1`: the inhibition is 5.58%.

`CC(C)NC(=O)N[C@H]1CC[C@@H](CC(=O)NCc2ccc(Oc3ccccc3)cc2)O[C@@H]1CO`: the inhibition is -20.9%.

For the compound `CCCNC(=O)Nc1ccc2c(c1)C(=O)N(C)[C@H]1CC[C@H](CC(=O)NC3CCC3)O[C@H]1CO2`, the inhibition is -6.66%.

As for `O=C(NCCc1ccccc1)c1cccc(NC(=O)c2ccccc2)c1`, the inhibition was -77.4%.

Regarding `C[C@@H]1CCCCO[C@@H](CN(C)Cc2ccc(C(=O)O)cc2)[C@H](C)CN([C@@H](C)CO)C(=O)c2cc(NC(=O)Nc3ccc(C(F)(F)F)cc3)ccc2O1`, the inhibition is -16.9%.

Regarding `CNC(=O)C[C@H]1CC[C@@H]2[C@@H](COc3ccc(NC(=O)c4ccc(F)c(F)c4)cc3C(=O)N2C)O1`, the inhibition was -18.3%.

In the case of `COc1ccc(CN(C)C[C@H]2OCCCC[C@@H](C)Oc3ccc(NC(=O)Nc4cccc5ccccc45)cc3C(=O)N([C@H](C)CO)C[C@@H]2C)cc1`, the inhibition is 14.2%.

On to `Cc1ccc(C(=O)OC(C)CN2CCOCC2)cc1` (configuration not stated), for which the inhibition was -27.6%.

Take `CC(C)C#Cc1ccc2c(c1)O[C@@H](CN(C)C(=O)Nc1ccccc1)[C@H](C)CN([C@H](C)CO)S2(=O)=O`: the inhibition is 15.8%.

Take `CS(=O)(=O)N(Cc1ccc(Cl)cc1)c1ccc(C(=O)NCCSCc2ccco2)cc1`: the inhibition is 61.6% (active).

On to `N#Cc1cccc(-c2ccc([C@H]3[C@@H](CO)N4CCCCN(C(=O)Nc5ccccc5)C[C@H]34)cc2)c1`, for which the inhibition was -12.5%.

In the case of `Oc1ccc2ccccc2c1N=Nc1nccs1`, the inhibition is 90.5% (active).

In the case of `O=C(NCc1nnnn1-c1ccc(Cl)cc1)c1ccc([N+](=O)[O-])o1`, the inhibition is 77.5% (active).

For the compound `Cc1ccc(S(=O)(=O)CCC(=O)Nc2nnc(CC(C)C)s2)cc1`, the inhibition was 82.8% (active).

Take `CCOC(=O)c1ccc(NC(=O)c2nc[nH]c2C(=O)N[C@@H](CCCCNC(=O)OC(C)(C)C)C(=O)OC(C)(C)C)cc1`: the inhibition is 11.1%.
